Compound activity: PubChem BioAssay, several laboratories
Hits are enriched below; roughly 1.1% of the tested compounds scored in any of these assays.
NCOA1 inh – inhibits human SRC1 coactivator; Q15788; HEK293 GAL4-SRC1 luciferase reporter, luminescence; inhibition, % at 3.6 µM; 360,000 tested, 0.12% active;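 active means inhibition above the campaign mean plus 3 SD, with each screening campaign given its own cutoff, cut at about 60% in these data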;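 further: 0% = DMSO treated cells and 100% = gossypol at 36 µM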
Shn3 inh set2 – Schnurri-3 reporter inhibition in Clone20 osteoblasts. Clone20 osteoblast Shn3 3'UTR firefly luciferase, 24 h. inhibition, % at 12.5 µM. 360,000 tested, 0.52% active;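 active means mean inhibition of at least 75% with every replicate also reaching 75%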;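 further: 0% = median of neutral control wells and 100% = pilot-screen positive control compound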
NCOA3 inh – inhibitors of human steroid receptor coactivator 3 (SRC3); HEK293 GAL4-SRC3 luciferase reporter, luminescence; 360,000 tested, 0.17% active; AID 588352; inhibition, % at 3.6 µM; Q9Y6Q9;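 active means inhibition above a per-campaign cutoff, the mean of all compounds plus 3 SD, cut at about 60% in these data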;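 further: 0% = DMSO-treated cells and 100% = gossypol-treated cells at 36 µM; higher means less SRC3-driven luciferase light from the GAL4 reporter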
Gli-Sufu antag – blocks Gli-Sufu signaling in a luciferase reporter; inhibition, % at 5 µM; Sufu-KO-LIGHT fibroblasts, Gli luciferase reporter luminescence; 340,000 tested, 0.74% active;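 active means inhibition above about 55%, limit read from the data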;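 further: 0% = DMSO-treated cells and 100% = wells with medium but no cells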
LRH-1 inv ag – NR5A2 inverse agonism in reporter assay; HEK293T StAR-luciferase reporter, LRH-1 transfected, 24 h; inhibition, % at 3.6 µM; 360,000 tested, 0.13% active; AID 602396;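 active means inhibition above the mean inhibition of all tested compounds plus 3 SD, cut at about 73% in these data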;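 further: 0% = DMSO wells and 100% = reporter-only cells lacking LRH-1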
SRC2 inh – human SRC2 (NCOA2) inhibition; 370,000 tested, 0.17% active; inhibition, % at 9 µM; AID 651957; HEK293 GAL4-SRC2 luciferase reporter, luminescence;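 active means inhibition above the mean inhibition of all tested compounds plus 3 SD, set per campaign, cut at about 52% in these data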;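 further: 0% = DMSO treated cells and 100% = cells given Gossypol at 36 µM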
Gli antag conf – Gli-SUFU antagonism confirmation, single concentration; shares compounds with Gli-Sufu antag; Sufu-KO-LIGHT cells, Gli luciferase reporter, luminescence; inhibition, % at 5 µM; 2,500 tested, 40% active; AID 602428;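 active means mean inhibition at 5 µM reaching about 45%, limit read from the data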;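 further: plate controls were DMSO-treated cells for no effect and wells lacking cells for full effect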
SufuKO cytotox – cytotoxic in Gli-SUFU antagonist counter-screen. shares compounds with Gli-Sufu antag. Sufu-KO-LIGHT cells cytotoxicity, ATP luminescence. cytotoxicity, % at 5 µM. 2,500 tested, 32% active;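 active means mean cytotoxicity at 5 µM above about 25%, limit read from the data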;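 further: cells exposed to compound overnight for roughly 16 to 18 hours; plate controls were DMSO wells with cells for no effect and medium without cells for full effect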
Wnt3a cs – counter-screen for Gli-SUFU antagonists: Wnt3a reporter inhibition. shares compounds with Gli-Sufu antag. Wnt-LIGHT cells, Wnt3a-driven luciferase reporter, luminescence. inhibition, % at 6.25 µM. 2,500 tested, 20% active. AID 651995;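 active means mean inhibition above about 25%, limit read from the data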
Numbers without * were called inactive; / = no result given.

SMILES	NCOA1 inh	Shn3 inh set2	NCOA3 inh	Gli-Sufu antag	LRH-1 inv ag	SRC2 inh	Gli antag conf	SufuKO cytotox	Wnt3a cs
Nc1nonc1-n1nnc(C(=O)N/N=C/c2ccncc2)c1CSc1ccccc1	-15.3	17.5	0.5	62.4*	-7.8	-16.8	27.1	19.7	1.7
Cc1ccc(NC(=O)c2cc(C)n(-c3cccc(C)c3)c2C)cc1	22.2	-3.8	14.0	77.3*	30.4	13.4	86.1*	66.8*	89.2*
O=C(C1CCC1)N1CCc2cc(S(=O)(=O)N3CCCC3)ccc21	/	/	/	/	/	-45.9	/	/	/
COc1cccc(C(=O)NCCN2CCN(c3ccc(Cl)cc3)CC2)c1	5.9	4.4	6.1	50.5	15.4	26.6	23.1	4.3	-37.9
Clc1ccc(-c2cn(-c3ccc(Cl)cc3)c3[n+]2CCCCC3)cc1	-17.7	17.3	3.8	57.8*	7.7	-49.2	58.3*	29.3*	-42.9
Cc1ccc(-n2c(SCC(=O)Nc3ccccc3-c3ccccc3)nnc2-c2cnccn2)cc1	/	/	/	/	/	25.9	/	/	/
O=C(Nc1nnc(-c2cccs2)o1)c1cccc(Oc2ccccc2)c1	-1.5	11.4	-14.1	3.4	11.0	-15.2	/	/	/
O=C(c1ccc(F)cc1F)N1CCC(Oc2cccnc2)CC1	/	/	/	/	/	6.7	/	/	/
Cc1cc(N=Cc2c(O)n(-c3ccc(C)c(C)c3)c(=O)c3ccccc23)no1	/	/	/	/	/	-9.7	/	/	/
O=C(OCc1cn(Cc2c(F)cccc2F)nn1)N1CCCC1	/	/	/	/	/	11.6	/	/	/
COCCN=C1NN=C(c2cc(C)n(CC3CCCO3)c2C)CS1 (stereo unspecified)	-0.5	1.4	17.9	-2.5	-4.4	15.0	/	/	/
CCOC(=O)c1c(NC(=O)COC)sc2c1CCCC2	-50.4	-19.7	2.3	7.4	-3.1	4.3	/	/	/
CC(C)CC(OC(=O)c1ccc(Cl)nc1)C(=O)NC1CCCC1 (stereo unspecified)	6.6	-4.1	-4.7	55.8*	-16.0	-4.8	15.9	8.6	50.1*
O=C(O)C1CC(=O)N(CCc2ccccc2)C1 (stereo unspecified)	0.5	-21.0	-17.6	0.1	-0.5	-6.9	/	/	/
COc1cc2c(cc1OC)C1C(C(=O)Nc3ccccc3N3CCN(C)CC3)c3ccccc3C(=O)N1CC2 (stereo unspecified)	-6.1	-111.8	15.4	7.0	-1.2	7.5	/	/	/
COc1ccc(C=Nn2c(-c3ccccc3F)n[nH]c2=S)cc1OCc1ccccc1	/	/	/	/	/	-12.0	/	/	/
COC(=O)[C@]12C[C@H](CC(=O)NCCc3ccccc3OC)C(=O)N(CCc3ccc(OC)c(OC)c3)C1=C[C@H](COCc1ccccc1)O[C@@H]2C	/	/	/	/	/	-6.8	/	/	/
C=CCN(CC#Cc1ccc(OC)cc1)CC=C	/	/	/	/	/	-16.6	/	/	/
CCN(Cc1ccncc1)C(=O)C1CCN(S(=O)(=O)c2cccs2)CC1	-8.1	-3.0	6.6	98.9*	18.4	6.1	13.2	18.3	9.9
C=CCOC/C=C/C#CCN(Cc1ccc(OC)cc1OC)C(=O)Nc1ccccc1	/	/	/	/	/	-35.4	/	/	/
C=CCN1C(=O)[C@@H](CC(=O)N2CCN(C(=O)C3CC3)CC2)[C@]2(C(=O)OC)CCCCC=C12	/	/	/	/	/	-41.6	/	/	/
CCC(CO)Oc1cc(NCc2ccc(C(C)(C)C)cc2)c2ncn(C(C)C)c2c1 (stereo unspecified)	2.4	64.7	2.4	57.9*	-19.8	-40.3	47.9*	17.8	30.3*
O=C(c1ccc(Cl)cc1)c1cc([N+](=O)[O-])ccc1N1CCOCC1	1.0	8.7	1.2	53.1	15.3	15.9	51.1*	47.0*	-41.0
CSCCCNc1nc(C)nc2c1nnn2Cc1ccccc1	/	/	/	/	/	-9.1	/	/	/
CCN(CC)S(=O)(=O)c1ccc(C)c(NC(=S)N2CCN(c3ccccn3)CC2)c1	1.4	27.8	4.7	6.6	11.8	11.7	/	/	/
SMILES	NCOA1 inh	Shn3 inh set2	NCOA3 inh	Gli-Sufu antag	LRH-1 inv ag	SRC2 inh	Gli antag conf	SufuKO cytotox	Wnt3a cs
Cc1cccc2cc(-c3ccccc3)c(-c3ccccc3)c[n+]12	41.6	52.1	41.0	62.0*	53.3	20.1	51.6*	29.5*	-34.4
CC1(C)CC(N2CCOCC2)=CC(=[N+]2CCOCC2)C1	0.2	3.7	5.4	-7.2	-8.3	13.3	/	/	/
CCc1ccc(-c2cc(C)no2)cc1S(=O)(=O)NCCN1CCC(C)CC1	-18.1	8.0	-6.6	-6.5	-3.0	-30.0	/	/	/
C#CCN1C(=O)[C@@](O)(c2cccn2C)c2cc(F)ccc21	/	/	/	/	/	3.7	/	/	/
CC(C)(C)[C@H]1COC(=O)[C@H](NC(=O)OCC2c3ccccc3-c3ccccc32)C/C=C\C[C@@H](CC(=O)N[C@@H](CO)Cc2ccccc2)C(=O)N1	4.6	3.1	6.9	57.1*	7.6	5.3	50.6*	20.0	-31.6
CCN(CC(=O)Nc1c(F)cccc1F)C(=O)c1cccc(S(=O)(=O)N2CCCCCC2)c1	1.1	4.7	1.7	1.4	12.5	8.8	/	/	/
COc1cc(OC)c2c(-c3cccc(-c4ccc(NC(C)=O)cc4)c3)cc(=O)oc2c1	-9.8	-7.9	6.5	36.8	3.1	6.6	/	/	/
COc1cccc(Oc2nnnn2-c2ccccc2)c1	-71.5	-57.2	-70.0	-55.5	-76.9	-21.3	/	/	/
CCn1c2ccccc2c2cc(NC(=O)c3cc(OC)cc(OC)c3)ccc21	16.1	8.9	19.1	59.1*	31.4	20.3	62.2*	54.7*	-10.1
CC(=O)N1CCCc2cc(S(=O)(=O)N3CCCC(C(=O)NCc4ccccc4)C3)ccc21 (stereo unspecified)	-2.7	12.3	4.0	50.8	4.9	-1.1	20.5	8.0	-8.5
COC(=O)[C@]12C[C@H](CC(=O)NCc3cccc(C(F)(F)F)c3)C(=O)N(Cc3cccc4ccccc34)C1=C[C@H](COCc1ccccc1)O[C@@H]2C	/	/	/	/	/	24.8	/	/	/
C#CCN(CC=C)Cc1ccc(OC)cc1OC	/	/	/	/	/	-18.0	/	/	/
Cc1c(C(C)C)c(=O)n(-c2ccc(S(=O)(=O)NCc3ccccc3)cc2)n1C	24.6	83.5*	-4.6	71.4*	43.3	14.0	63.0*	23.5	5.6
O=c1c2ccccc2n(Cc2ccccc2)n1[C@@H](Cc1ccccc1)Cn1cc(-c2ccc(-c3ccccc3)cc2)nn1	/	/	/	/	/	-14.3	/	/	/
COc1cc2c(cc1OC)C(C(=O)Nc1ccccc1N1CCN(C)CC1)C1c3ccccc3CCN1C2=O (stereo unspecified)	-6.6	-3.9	8.5	56.3*	-4.8	1.6	34.2	19.9	-9.9
CC(NC(=O)c1cccc(S(=O)(=O)N2CCN(C)CC2)c1)C1CC2CCC1C2 (stereo unspecified)	7.2	-7.7	1.1	57.7*	-4.6	17.2	15.7	12.2	-30.7
CC(C)CCNC(=O)C1CCCN(S(=O)(=O)c2ccc3c(c2)CC(C)N3C(=O)C2CC2)C1 (stereo unspecified)	13.7	-13.0	-1.1	56.6*	10.5	-19.2	31.9	3.9	-30.8
